From PubChem BioAssay AID1945 (The Scripps Research Institute Molecular Screening Center, 2009)
The whole screen tested about 1,600 compounds, of which about 65 (4%) were called active. The list is a sample of the results. Unmarked numbers belong to inactive results. Rule as the data show it: active = inhibition above about 37%; inactive = the rest.

Test: compounds displacing fluorescent DNA intercalator, artefact control for HCV NS3 helicase inhibitor project, biochemical, FID fluorescence, triplicate (AID 1945);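 also: 0% = vehicle and 100% = reference compound; higher means more displacement of ethidium bromide from the DNA hairpin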
Details: DNA fluorescent intercalator displacement, at 7.9 µM, active compounds read high

SMILES	inhibition
CCN(CC)CCOc1ccc2c(c1)C(=NNC(=O)c1ccccn1)c1cc(OCCN(CC)CC)ccc1-2	94.3% (active)
Cc1ccc(C2Nc3cccc4cccc(c34)N2)cc1	17.1%
Cc1ccc(S(=O)(=O)N/N=C\c2cc3c(cc2[N+](=O)[O-])OCO3)cc1	14.6%
O=c1[nH]c(/C=C\c2cccc(C(F)(F)F)c2)nc(O)c1[N+](=O)[O-]	-2.48%
NS(=O)(=O)c1ccc(-c2ccc(/C=C3\SC(=O)NC3=O)o2)cc1	1.16%
Cc1ccc(-c2nn(-c3ccccc3)cc2/C=C2\SC(=S)N(CCCCCC(=O)O)C2=O)o1	9.08%
CCOc1ccc(C(C(=O)NCCOC)N(CCOC)C(=O)CCC(=O)Nc2ccccn2)cc1 (stereo not given)	-24.9%
Cc1cc(N2C(=O)C(O)=C(C(=O)c3ccc(C)o3)C2c2ccc(OCc3ccccc3)cc2)no1 (stereo not given)	-15.8%
CCSc1nsc(NC(=O)Nc2cccc(C(C)=O)c2)n1	8.36%
Brc1ccccc1C1Nc2cccc3cccc(c23)N1	12.8%
CNS(=O)(=O)c1cccc(C(=O)NC2CCCc3ccccc32)c1 (stereo not given)	-7.17%
O=c1nc2s/c(=C\c3ccco3)c(=O)n2nc1Cc1ccccc1	7.7%
CCC1C/C(=C/c2cccs2)C(=O)/C(=C/c2cccs2)C1 (stereo not given)	-0.49%
COc1ccc(OCC(=O)Nc2nnc(-c3ccco3)s2)cc1	-1.45%
O=C(N/N=C/c1ccc([N+](=O)[O-])o1)c1cn(-c2ccccc2)nc1-c1ccc(F)cc1	10.7%
O=C1C=CC(=O)N1c1ccc(N2CCCCC2)cc1	17%
Clc1ccccc1CSc1nnc(-c2ccco2)c(-c2ccco2)n1	72.2% (active)
CC(C)c1ccc(C2C(C(=O)c3ccco3)=C(O)C(=O)N2CC2CCCO2)cc1 (stereo not given)	-21.9%
Cc1ccc(C)c(-n2c(SCC(=O)O)nc3sc4c(c3c2=O)CCCC4)c1	-27.8%
CC(=O)Oc1cccc(N2C(=O)CC(Nc3ccc(N4CCOCC4)cc3)C2=O)c1 (stereo not given)	-9.25%
Cc1cc(O)c(C(=O)/C=C/c2c(F)c(F)c(F)c(F)c2F)c(=O)o1	3.73%
Cc1ccc(SC(CC(=O)c2ccc(C(C)(C)C)cc2)C(=O)O)cc1 (stereo not given)	-10.2%
COc1ccc(NC(=O)CSc2ccc(-c3ccco3)nn2)c(OC)c1	0.58%
CN(C)c1ccc(N/C=C/C(=O)C(F)(F)F)cc1	17.8%
Cc1occc1C(=O)N/N=C/c1ccc(-c2cccc([N+](=O)[O-])c2)o1	1.25%
Cc1cc(C)c2nc(-c3ccco3)cc(C(=O)O)c2c1	-5.42%
COc1ccc(/C=C/C(=O)c2cc(Br)ccc(=O)c2O)cc1	16.2%
Cc1cccc(NC(=O)c2sc3nc4c(c(-c5ccco5)c3c2N)CCC4)c1	-11.3%

SMILES	inhibition
COc1ccc(C)cc1-n1nnnc1SCC(=O)c1cc(C)n(Cc2ccco2)c1C	-39%
COc1ccc(/C=C(\NC(=O)c2ccc(OCC(C)C)cc2)C(=O)OCc2ccco2)cc1	-43.9%
CC(=O)C1=C(O)C(=O)N(c2ccc(Br)cc2)C1c1ccc([N+](=O)[O-])cc1 (stereo not given)	-11.1%
COc1ccc(/C=C2\SC(=S)N(CCC(=O)Nc3cccc(C(=O)O)c3)C2=O)cc1OC	15.4%
O=c1c2c(-c3ccccc3)ccnc2[nH]n1-c1ccccc1	1.8%
CCOc1ccc(C2C3=C(CCCC3=O)N(CC(=O)O)C3=C2C(=O)CCC3)cc1	7.44%
O=C(CCl)NNc1cccc(Cl)n1	11.2%
O=C(N/N=C/c1ccco1)c1csc2c1CCCC2	-7.05%
COc1ccccc1C1/C(=C(/O)c2ccc(OC(C)C)cc2)C(=O)C(=O)N1c1cc(C)on1 (stereo not given)	-26.4%
COCCNC(=O)Nc1ccc2nc(-c3ccco3)c(-c3ccco3)nc2c1	18.2%
COc1cc(C2C(C(=O)c3ccco3)=C(O)C(=O)N2c2cc(C)on2)ccc1OCc1ccccc1 (stereo not given)	-1.69%
O=C(CCCN1C(=O)/C(=C\c2ccco2)SC1=S)Nc1cccc2ccccc12	6.79%
c1ccc(CSc2nnc(-c3ccco3)c(-c3ccco3)n2)cc1	32.8%
Cc1ccc(/C=C/C(=O)Nc2ccc([N+](=O)[O-])c(NC(=O)/C=C/c3ccc(C)o3)c2)o1	33.4%
CC1=NN(c2ccc(Cl)c(C(=O)O)c2)C(=O)/C1=C/c1ccc(-c2ccccc2[N+](=O)[O-])o1	15.8%
Fc1ccc(-c2ccc(-c3nn4c(-c5ccco5)nnc4s3)o2)cc1	-13.2%
Nc1ccc2nc3c(=O)[nH]c(=S)[nH]c3nc2c1	-8.12%
COc1cc(/C=C2/C(=O)NN(c3cccc(Cl)c3)C2=O)cc(Br)c1O	8.6%
CSc1c(SCc2ccccc2)cnn(Cc2ccccc2)c1=O	-16.1%
CCOC(=O)c1c(-c2ccccc2)oc2cc(Br)c(O)c(C=O)c12	85% (active)
COc1cccc(C(=O)CC(=O)C(=O)Nc2ccc([N+](=O)[O-])cc2C)c1	2.14%
N#C/C=C(/c1ccc(F)cc1)N1CCOCC1	14%
O=C1N/C(=C/c2cccn2-c2ccccc2)C(=O)N1c1cccc(Cl)c1	12.2%
Cc1ccc(S(=O)(=O)NCCC(c2ccccc2)c2ccccc2)cc1C(=O)O	-24.5%
CCOC(=O)c1ccccc1N1C(=O)C2Sc3[nH]c(=O)sc3C(/C=C/c3ccccc3)C2C1=O (stereo not given)	-46.6%
COc1cc(C2CC(=O)N3CN(Cc4ccccc4)CSC3=C2C#N)ccc1OCc1ccccc1 (stereo not given)	-15.9%
O=C1NN(c2ccccc2)C(=O)/C1=C/c1ccc(-c2cccc(C(=O)O)c2)o1	-0.74%
